Reference: PubChem BioAssay (NCI)
The panel holds about 83,000 compounds, 20% with a hit somewhere; the sample as a whole holds those more often.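 Each cell line was grown in a 96-well plate and treated with one concentration of compound for 48 hours. Values below 10 were considered active.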 A number with no mark means an inactive call. Calls of active or inactive are those of the source.

How the values were obtained:
Assay in all cases: NCI-60 one-dose screen, 48 h (100 = growth as untreated, 0 = no growth, -100 = all killed)
Details in all cases: 10 µM unless noted
SK-MEL-2 melanoma = system: SK-MEL-2 melanoma
EKVX NSCLC = system: EKVX NSCLC
SN12C renal = system: SN12C renal
UO-31 renal = system: UO-31 renal
TK-10 renal = system: TK-10 renal
ACHN renal = system: ACHN renal
CAKI-1 renal = system: CAKI-1 renal
A498 renal = system: A498 renal
CCRF-CEM leukemia = system: CCRF-CEM leukemia
MOLT-4 leukemia = system: MOLT-4 leukemia
SR leukemia = system: SR leukemia
RPMI-8226 leukemia = system: RPMI-8226 leukemia
OVCAR-8 ovarian = system: OVCAR-8 ovarian
OVCAR-5 ovarian = system: OVCAR-5 ovarian
OVCAR-4 ovarian = system: OVCAR-4 ovarian
IGROV1 ovarian = system: IGROV1 ovarian
OVCAR-3 ovarian = system: OVCAR-3 ovarian
HS 578T breast = system: HS 578T breast
NCI/ADR-RES ovarian = system: NCI/ADR-RES ovarian
SK-OV-3 ovarian = system: SK-OV-3 ovarian

| SMILES | growth (SK-MEL-2 melanoma) | growth (EKVX NSCLC) | growth (SN12C renal) | growth (UO-31 renal) | growth (TK-10 renal) | growth (ACHN renal) | growth (CAKI-1 renal) | growth (A498 renal) | growth (CCRF-CEM leukemia) | growth (MOLT-4 leukemia) | growth (SR leukemia) | growth (RPMI-8226 leukemia) | growth (OVCAR-8 ovarian) | growth (OVCAR-5 ovarian) | growth (OVCAR-4 ovarian) | growth (IGROV1 ovarian) | growth (OVCAR-3 ovarian) | growth (HS 578T breast) | growth (NCI/ADR-RES ovarian) | growth (SK-OV-3 ovarian) |
| --- | --- | --- | --- | --- | --- | --- | --- | --- | --- | --- | --- | --- | --- | --- | --- | --- | --- | --- | --- | --- |
| OCNc1ccc(-n2cnc3cc(-c4ccc(O)cc4)ccc32)cc1C(F)(F)F | 21.7% | 34.7% | 19.7% | 13.1% | 46.6% | 12.2% | 33.5% | 74.9% | 31.9% | 15% | 25.3% | 24.1% | 16% | 34.4% | 55% | 44% | 15.9% | 11.2% | 17.2% | – |
| NS(=O)(=O)c1ccc(CCNC(=O)CSc2ccc(-c3ccc(Br)cc3)nn2)cc1 | 56.4% | 74.3% | 80.7% | 56.4% | 72.2% | 59.6% | 65.3% | 78.4% | 54.3% | 39% | 55.9% | 40.1% | 64.6% | 94.9% | 49.3% | 72.1% | 91% | 73.1% | 102% | – |
| COc1cc2oc(-c3cccc(NC(=O)[C@H](CC(N)=O)NC(=O)OC(C)(C)C)c3)cc(=O)c2c(OC)c1OC | 103% | 99.1% | 96.9% | 80.1% | 118% | 80.7% | 84.5% | 93.8% | 54.5% | 65.1% | 58.4% | 69.3% | 73.3% | 95.5% | 94.6% | 96.9% | 105% | 83.1% | 102% | – |
| O=C1CC(Sc2n[nH]c(-c3ccncc3)n2)C(=O)N1c1ccc(Br)cc1 (configuration not stated) | 116% | 106% | 93.6% | 88.7% | 101% | 109% | 99.9% | 111% | 88.9% | 115% | 97.4% | 94.1% | 105% | 105% | 110% | 112% | 114% | 111% | 111% | – |
| O=c1[nH]c2ccc(Cl)cc2cc1CSc1nccc(-c2ccc(Cl)cc2)n1 | 34.5% | 42.8% | 39.9% | 60% | 88.2% | 20.2% | -51.3% (active) | 98.4% | 113% | 85.5% | 88.6% | 71.3% | 42.9% | 66.4% | 38.9% | 59.3% | 86.6% | 33.8% | 56.7% | – |
| Nc1nnc(-c2c[nH]c3ncc(Br)cc23)c(-c2c[nH]c3ccc(F)cc23)n1 | 25.3% | 41.5% | 38.8% | 42.8% | 67% | 40.8% | 42.7% | 74% | 42.7% | 9.73% (active) | 13.6% | 33.7% | 39% | 48.6% | 59.6% | 37.4% | 33.2% | 28% | 70.7% | – |
| COc1ccc(NC(=O)Cn2c(O)c(N=Nc3ccc(S(N)(=O)=O)cc3)c3ccccc32)cc1 | 50.6% | 62% | 60% | 84.1% | 75.9% | 35.2% | 27.4% | 103% | 85.3% | 73.6% | 83.8% | 71.6% | 24.5% | 65.9% | 82.2% | 34.4% | 50.7% | 80.7% | 93.8% | – |
| Cn1cc(-c2nc(N)nnc2-c2c[nH]c3ccc(F)cc23)c2cc(Br)cnc21 | -27.7% (active) | 26.2% | 10.4% | 6.23% (active) | 26.2% | 12.2% | -10.9% (active) | -31.2% (active) | 5.12% (active) | -0.149% (active) | 3.88% (active) | -6.78% (active) | 0.188% (active) | 14.9% | 29.8% | 15.8% | -33.2% (active) | 35.8% | 0.236% (active) | – |
| Cc1ccc(C(=O)NN2C(=O)/C(=C/C=C/c3ccc([N+](=O)[O-])o3)SC2=S)cc1 | -89.8% (active) | -97% (active) | -89.3% (active) | -100% (active) | -98.3% (active) | -100% (active) | -100% (active) | -73.3% (active) | 4.08% (active) | 9.73% (active) | 2.44% (active) | -1.56% (active) | -75.9% (active) | -94.9% (active) | -100% (active) | -90.3% (active) | -97.3% (active) | -18.3% (active) | -48.8% (active) | – |
| COc1cc2c(c(OC)c1OC)C(=O)CC(c1cccc(NC(=O)c3cc(N)ccc3Cl)c1)O2 (configuration not stated) | 32.7% | 78.7% | 64.6% | 51.5% | 106% | 50.6% | 50.3% | 105% | 22.5% | 21.5% | – | 40.2% | 18.8% | 100% | 52.7% | 72.9% | 33.8% | 80.6% | 20.5% | 65.6% |
| COc1cccc(-c2c(C#N)c(-c3ccc(Cl)cc3)nc3n[nH]c(-c4ccc(Cl)cc4)c23)c1 | 53.1% | 33.9% | 44.8% | 35.2% | 71.8% | 56.2% | 39.1% | 100% | 23.7% | 2.7% (active) | 16.3% | 7.25% (active) | 48.3% | 69% | 26.5% | 65.2% | 58% | – | 59.3% | – |
| N/C(=N\c1nc2ccccc2s1)NC(=O)Nc1ccccc1Br | -0.501% (active) | 27.1% | -39.3% (active) | 11.3% | -15.6% (active) | -39.3% (active) | -17.4% (active) | 26.2% | 12.6% | 21.5% | 12.1% | -0.145% (active) | -55.7% (active) | -17% (active) | -59.1% (active) | 11.5% | -72.3% (active) | -5.34% (active) | -57.1% (active) | – |
| Cc1cc2c(cc1Cl)C(=O)/C(=C/c1ccc(F)cc1)O2 | 122% | 90.8% | 82.1% | -80.7% (active) | 125% | 96.9% | 75.3% | 149% | 94.5% | 84.3% | 89.1% | 97.2% | 97.5% | 106% | 90.9% | 20.9% | 124% | 97.1% | 93.3% | – |
| COc1ccc2oc3c4[nH]c5ccccc5c4c4c(c3c2c1)C(=O)N(C(=O)OC(C)(C)C)C4=O | -46.8% (active) | -18.9% (active) | -19.3% (active) | -12.8% (active) | -11% (active) | -22.3% (active) | -15.3% (active) | -10.9% (active) | 6.52% (active) | -28.4% (active) | -5.86% (active) | -10.4% (active) | -20.1% (active) | 6.78% (active) | -6.75% (active) | -1.25% (active) | -33.7% (active) | -1.85% (active) | -17.9% (active) | – |
| CN1CCc2c(sc3ncnc(N/N=C/c4ccc(Cl)cc4Cl)c23)C1 | 9% (active) | 33.1% | -32.8% (active) | -95.7% (active) | -84% (active) | -66.6% (active) | -61.6% (active) | 28.5% | -8.48% (active) | 1.96% (active) | -16.5% (active) | -9.12% (active) | 6.87% (active) | -18.6% (active) | -40.6% (active) | 30.4% | -56.5% (active) | – | 8.35% (active) | 0.686% (active) |
| O=C(N/N=C/c1ccc(-c2ccc(O)cc2)o1)c1[nH]c2ccc(Br)cc2c1-c1ccccc1 | 1.84% (active) | 8.78% (active) | -57.9% (active) | 1.62% (active) | 1.67% (active) | -21.7% (active) | 5.94% (active) | 38.2% | 4.83% (active) | 0.944% (active) | -9.54% (active) | -9.92% (active) | -33.5% (active) | 1.22% (active) | 24.4% | -17.3% (active) | -41.1% (active) | – | -12.1% (active) | – |
